# According to paper PMC3218832:
# Target: C-Rel subunit;p50 subunit (Homo sapiens;Homo sapiens, UniProt Q04864;P19838 1-285;7-356)
# Assay: protein binding microarray; high values mean tight binding
# Conditions: dsDNA, one strand shown
row,Sequence,binding signal
1,AAAGAAGTCCT,-0.558 z-score
2,GAGTTCTCCCC,1.15 z-score
3,CGGATTGCCCC,1.07 z-score
4,CAAGGAGCCCC,0.121 z-score
5,GAAGACACCCC,-0.163 z-score
6,GGGTGTGTCCC,0.648 z-score
7,CGGGGCATCCT,0.188 z-score
8,AGAAGTCTCCT,-1.36 z-score
9,AGGTACATCCT,-0.674 z-score
10,GAATTGTCCCC,1.27 z-score
11,CAAAACACCCC,0.611 z-score
12,AAGGTATTCCT,-0.255 z-score
13,AAATGCCCCCC,1.28 z-score
14,CAAAGGCTCCT,-1.99 z-score
15,AAAGTTACCCT,0.279 z-score
16,CAATGACTCCT,-1.33 z-score
17,CAGAAGGCCCC,-0.241 z-score
18,CAGAGATTCCT,-0.64 z-score
19,AAAGTGCCCCC,0.964 z-score
20,AAGGGGCTCCT,-0.103 z-score

row,Sequence,binding signal
1,GGGATAGTCCC,1.32 z-score
2,CGGGTATCCCC,1.64 z-score
3,AAGGTCCCCCC,1.34 z-score
4,CGATGTGTCCC,0.132 z-score
5,AGAGGCGTCCC,-0.234 z-score
6,GAAGAGCCCCT,0.202 z-score
7,AGGGTGGTCCC,0.364 z-score
8,CGAAGCTTCCC,-0.253 z-score
9,GAGAATGTCCT,-0.737 z-score
10,AGGAATGCCCT,-0.208 z-score
11,GGAGATATCCT,-1.35 z-score
12,GAAGGTGCCCT,-1.15 z-score
13,CGGTTCATCCT,-1.41 z-score
14,AGAGGTCTCCC,-0.507 z-score
15,AGATGTTCCCT,0.0801 z-score
16,AGAGATGCCCT,-0.882 z-score
17,AAGATTCTCCT,-1.1 z-score
18,CGGGATGCCCC,0.949 z-score
19,GAATAGGTCCT,-1.35 z-score

# Target: T1, C-Rel subunit;p52 subunit (Homo sapiens;Homo sapiens, UniProt Q04864;Q00653 1-285;4-332)
# T1 sequence 1: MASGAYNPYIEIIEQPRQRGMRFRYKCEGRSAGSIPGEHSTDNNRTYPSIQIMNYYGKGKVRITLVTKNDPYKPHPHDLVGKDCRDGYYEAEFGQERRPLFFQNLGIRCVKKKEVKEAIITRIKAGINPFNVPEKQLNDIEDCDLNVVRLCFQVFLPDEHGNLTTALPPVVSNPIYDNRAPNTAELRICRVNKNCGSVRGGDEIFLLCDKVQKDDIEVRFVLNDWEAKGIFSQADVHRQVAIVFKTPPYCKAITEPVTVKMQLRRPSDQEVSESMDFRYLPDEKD
# T1 sequence 2: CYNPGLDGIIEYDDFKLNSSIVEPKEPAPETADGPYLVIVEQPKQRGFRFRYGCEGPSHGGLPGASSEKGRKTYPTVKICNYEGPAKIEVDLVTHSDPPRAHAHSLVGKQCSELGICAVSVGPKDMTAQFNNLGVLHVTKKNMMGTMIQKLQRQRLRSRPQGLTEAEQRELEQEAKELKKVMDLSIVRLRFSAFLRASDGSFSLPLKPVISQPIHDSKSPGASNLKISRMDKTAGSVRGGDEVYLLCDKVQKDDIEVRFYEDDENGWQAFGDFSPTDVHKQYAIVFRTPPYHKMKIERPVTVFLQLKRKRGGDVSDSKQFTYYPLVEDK
# Assay: as above
# Conditions: dsDNA, one strand shown
row,Sequence,binding signal
1,AAAGAAGTCCT,-0.645 z-score
2,GAGTTCTCCCC,0.673 z-score
3,CGGATTGCCCC,0.987 z-score
4,CAAGGAGCCCC,-0.176 z-score
5,GAAGACACCCC,-0.242 z-score
6,GGGTGTGTCCC,0.813 z-score
7,CGGGGCATCCT,0.458 z-score
8,AGAAGTCTCCT,-0.926 z-score
9,AGGTACATCCT,-0.415 z-score
10,GAATTGTCCCC,0.963 z-score
11,CAAAACACCCC,0.701 z-score
12,AAGGTATTCCT,-0.012 z-score
13,AAATGCCCCCC,0.954 z-score
14,CAAAGGCTCCT,-1.13 z-score
15,AAAGTTACCCT,0.216 z-score
16,CAATGACTCCT,-1.13 z-score
17,CAGAAGGCCCC,-0.183 z-score
18,CAGAGATTCCT,-0.606 z-score
19,AAAGTGCCCCC,0.619 z-score
20,AAGGGGCTCCT,0.392 z-score

row,Sequence,binding signal
1,GGGATAGTCCC,1.96 z-score
2,CGGGTATCCCC,2.53 z-score
3,AAGGTCCCCCC,0.964 z-score
4,CGATGTGTCCC,0.074 z-score
5,AGAGGCGTCCC,-0.17 z-score
6,GAAGAGCCCCT,0.429 z-score
7,AGGGTGGTCCC,0.427 z-score
8,CGAAGCTTCCC,-0.652 z-score
9,GAGAATGTCCT,-0.678 z-score
10,AGGAATGCCCT,0.0938 z-score
11,GGAGATATCCT,-0.82 z-score
12,GAAGGTGCCCT,-0.907 z-score
13,CGGTTCATCCT,-1.01 z-score
14,AGAGGTCTCCC,-0.363 z-score
15,AGATGTTCCCT,-0.204 z-score
16,AGAGATGCCCT,-0.704 z-score
17,AAGATTCTCCT,-0.941 z-score
18,CGGGATGCCCC,1.61 z-score
19,GAATAGGTCCT,-0.527 z-score
